This note sets out measurements from ChEMBL document CHEMBL3988442, “University of Dundee, Small-Polar-MMV Screening Library” (2021).

SMILES strings stand for the structures. The whole screen tested about 48,000 compounds, of which about 13,000 (27%) showed an effect of 50% or more. The list shows a part of the results.

The assay has as its system Wolbachia pipientis. The assay can be described thus: Anti-Wolbachia Cell-Based Screen. Format: functional. More on the design: scale not given: in the data most compounds retested in dose-response had high values. The note with it: 5 µM.
Consider `CC(=O)N1CCC(Nc2cccc(OC(F)F)c2C)CC1`, for which the “Percent Effect” value was found to be -10.39%.
On to `CCOCc1ncn2c1CN(C(=O)Nc1ccc(CC)cc1)CC2`, for which the “Percent Effect” value amounted to 108%.
With `Cc1cnn(CC2CN(Cc3cccc(OC(C)C)c3)CCO2)c1` (centres undefined), the “Percent Effect” value turned out to be 92.31%.
Turning to `N#Cc1ccc(NCc2cccc(OCC3CCCO3)c2)nc1` (centres undefined), the “Percent Effect” value was 63.12%.
Take `COc1cccc(N2CCC(CNCc3cccc(C#N)c3)C2)c1` (centres undefined): the “Percent Effect” value is reported as 82.37%.
Take `CC(C)[C@H](Nc1cc(-c2ccncc2)nc2ccnn12)C(N)=O`: the “Percent Effect” value was determined as -7.86%.
With `CN(C)c1ccc(-c2ccnc3c2ccn3C)nn1`, the “Percent Effect” value is given as -43.13%.
The value for `CCOc1ccc(N(CCC#N)C(=O)c2ccnc(SC)c2)cc1` was 9.969%.
For the molecule `CCCS(=O)(=O)N1CCC(NC(=O)c2cc(C)c(CC)s2)CC1`, the “Percent Effect” value is given as 4.17%.
Take `O=C(O)c1ccccc1-c1ccc(CN2CCOCC2)cn1`: the “Percent Effect” value worked out at 106.2%.
`O=C(NCc1ccccn1)c1cnc(C2CCCN2)cn1` (centres undefined): the “Percent Effect” value stood at 135%.
For the molecule `Cc1cc(C)c2[nH]c(CN3CCCC(N4CCOCC4)C3)cc(=O)c2c1` (centres undefined), the “Percent Effect” value is 0.1169%.
The value for `COc1ccc(F)c(F)c1C(=O)N1C[C@@H](CN(C)CCO)[C@@H](CO)C1` was -3.681%; that for `COc1cc(C(=O)NCc2ccc3c(c2)CCCN3C)cc(OC)c1Br` was 103.6%.
`CN(c1cccc2ccccc12)S(=O)(=O)c1cc(C(=O)O)cs1`: the “Percent Effect” value was -12.64%.
`CC(C)N1CCc2[nH]nc(C(=O)N3CCN(C)CC3)c2C1.O=C(O)C(F)(F)F.O=C(O)C(F)(F)F.O=C(O)C(F)(F)F`: the “Percent Effect” value was -19.75%.
For `CN1CSC[C@H]1C(=O)N1CCC(Cc2ccccc2F)CC1`, the “Percent Effect” value is -34.6%.
Regarding `C[C@@H]1CN(CC(C)(C)N2CCOCC2)C[C@@]1(O)C1CC1`, the “Percent Effect” value is recorded as 17.03%.
As to `Cc1noc(C)c1S(=O)(=O)N1CCc2nc(C3CCNCC3)ncc2C1.Cl`, the “Percent Effect” value is 92.39%.
For `CN(Cc1ccncn1)C(=O)C1(Oc2ccc(Cl)cc2)CCNCC1`, the “Percent Effect” value is given as -1.2%.
Consider `CC(=O)NC(c1cc(F)ccc1F)C1CC1` (centres undefined), for which the “Percent Effect” value was 0.9467%.
For the molecule `Cc1cc(C)nc(CN(C)C(=O)C(c2cccnc2)N2CCCC2)c1` (centres undefined), the “Percent Effect” value is on record as 24.45%.
In the case of `CC(C)c1nc(CN2CCN(C(C)c3nc(C4CC4)no3)CC2)no1` (centres undefined) it was 0.3475%; in that of `CC(C)NC(=O)C1Cc2nc(-c3ccsc3)sc2N1CC1CC1` (centres undefined), 78.87%.
As for `COCC(=O)N1CCC2(CC1)CC(N1CCN(C)CC1)CO2` (centres undefined), the “Percent Effect” value is on record as -3.796%.
Take `Cc1cnn(C2CN(CC(O)COCc3ccc4c(c3)OCO4)C2)c1` (centres undefined): the “Percent Effect” value is on record as -34.94%.
`Cc1ccc(C(=O)N2CCc3ccc(=O)n(CCN(C)C)c3CC2)o1.O=C(O)C(F)(F)F`: the “Percent Effect” value is 107.1%.
In the case of `CC(C)(C)Oc1ccc(C(=O)N2CCOCC2c2ncon2)cc1` (centres undefined), the “Percent Effect” value turned out to be 0.1698%.
Regarding `CN(C)C(=O)C1CN(Cc2ccsc2)Cc2ccnn2C1.O=C(O)C(F)(F)F` (centres undefined), the “Percent Effect” value is -5.507%.
As for `CC(C)Cc1cc(C(=O)N2CCC(Oc3cccnc3)CC2)n(C)n1`, the “Percent Effect” value is on record as -0.7222%.
`Cc1cc(C)cc(CN2CCN(C(=O)COCC3CCCO3)CC2=O)c1` (centres undefined): the “Percent Effect” value is -14.3%.
Consider `CCc1cc(C)c(C(=O)N2CCCC(c3nnn[nH]3)C2)o1` (centres undefined), for which the “Percent Effect” value is on record as 6.83%.
Take `Cc1cncc(C(=O)N2CCO[C@H]3[C@H](Oc4ccccn4)CC[C@@H]32)c1.O=C(O)C(F)(F)F.O=C(O)C(F)(F)F`: the “Percent Effect” value was -8.484%.
For the molecule `Cc1nc(NS(=O)(=O)c2ccc(C)c(Br)c2)no1`, the “Percent Effect” value came out at -20.05%.
As to `CNC(=O)CN1C(=O)CCC12CCCN(CCc1ccccc1)C2` (centres undefined), the “Percent Effect” value is listed as -21.16%.
With `Cc1cccc(CN2CCOC3(CCCN(CC(=O)N(C)C)C3)C2)n1.O=C(O)C(F)(F)F.O=C(O)C(F)(F)F` (centres undefined), the “Percent Effect” value was 7.418%.
The value for `Cc1cc(CNc2ccc(C(F)(F)F)cc2)no1` was 98.51%; that for `Cc1ccc(CN2CCC3(CCN(Cc4ccncc4)CC3)CC2)cc1` was -6.544%.
Turning to `Cl.O=C1NCCCCC1NCc1csc(-c2ccccn2)n1` (centres undefined), the “Percent Effect” value is -2.48%.
On to `Cc1cc(C)n(-c2ccc(C(C)NS(N)(=O)=O)cc2)n1` (centres undefined), for which the “Percent Effect” value is given as -26.74%.
On to `O=C(O)C(F)(F)F.O=C(O)C(F)(F)F.c1cnn(CCCO[C@@H]2CC[C@H]3[C@H]2OCCN3CC2CC2)c1`, for which the “Percent Effect” value amounted to 100.5%.
`CCc1cnc(CN(C)C2CCN(CCS(C)(=O)=O)C2)o1` (centres undefined): the “Percent Effect” value is reported as -2.122%.
With `CCCc1n[nH]cc1C(=O)N1CCCC(c2nccn2CC2CC2)C1` (centres undefined), the “Percent Effect” value is on record as 2.109%.
`COc1ccccc1CN1CCCC(n2cccn2)C1` (centres undefined): the “Percent Effect” value came out at -0.1221%.
On to `CN(Cc1ccco1)C(=O)[C@H]1CSCN1C(=O)OC(C)(C)C`, for which the “Percent Effect” value was found to be 12.78%.
Consider `CC(C)Nc1nc2c(s1)C(=O)CN(C(=O)NCc1ccccc1)C2`, for which the “Percent Effect” value is 95.64%.
Take `Cc1ccc(=O)n(Cc2nc(C(C)OCC(C)C)no2)n1` (centres undefined): the “Percent Effect” value is -10.1%.
As to `O=C(O)C(F)(F)F.O=C([C@H]1C[C@@H]2CCN(C3CCOCC3)C[C@@H]2O1)N1CCOCC1`, the “Percent Effect” value is -5.423%.
With `Cc1ccc(C(=O)N2CCN(C(=O)C(C)n3ccnc3)CC2)cc1F` (centres undefined), the “Percent Effect” value is recorded as -10.24%.
